# Compound activity: PubChem, National Center for Advancing Translational Sciences (NCATS)
# IL2 activator – activates IL-2 in a cell-based reporter assay | IL-2 activation reporter assay, cell-based qHTS; stimulated with anti-CD3/CD4/CD28 beads; in transgenic mouse T cells | activation, % (series mostly up to about 46 µM) | actives 0.065% (n = 360,000); in the data active = activation above about 50%; inconclusive = mostly about 30% to 49%
#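 Screening format: compound pinned onto unstimulated transgenic mouse T cells, 60 min incubation, then anti-CD3/anti-CD4/anti-CD28 bead stimulation for 18 hours at 37 degrees C, followed by EGFP and DsRed detection.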
# EPAC2 antag – antagonists of human EPAC2 | Q8WZA2 | EPAC2 GEF exchange of Rap1B-BODIPY-GDP, fluorescence | Potency, µM (doses to about 114 µM), most hits filed as inhibitors | actives 0.18% (n = 360,000) | AID 720708; note: nearly all actives have a fitted effect of over 45% in size
# Target sequence (Q8WZA2 whole entry, looked up): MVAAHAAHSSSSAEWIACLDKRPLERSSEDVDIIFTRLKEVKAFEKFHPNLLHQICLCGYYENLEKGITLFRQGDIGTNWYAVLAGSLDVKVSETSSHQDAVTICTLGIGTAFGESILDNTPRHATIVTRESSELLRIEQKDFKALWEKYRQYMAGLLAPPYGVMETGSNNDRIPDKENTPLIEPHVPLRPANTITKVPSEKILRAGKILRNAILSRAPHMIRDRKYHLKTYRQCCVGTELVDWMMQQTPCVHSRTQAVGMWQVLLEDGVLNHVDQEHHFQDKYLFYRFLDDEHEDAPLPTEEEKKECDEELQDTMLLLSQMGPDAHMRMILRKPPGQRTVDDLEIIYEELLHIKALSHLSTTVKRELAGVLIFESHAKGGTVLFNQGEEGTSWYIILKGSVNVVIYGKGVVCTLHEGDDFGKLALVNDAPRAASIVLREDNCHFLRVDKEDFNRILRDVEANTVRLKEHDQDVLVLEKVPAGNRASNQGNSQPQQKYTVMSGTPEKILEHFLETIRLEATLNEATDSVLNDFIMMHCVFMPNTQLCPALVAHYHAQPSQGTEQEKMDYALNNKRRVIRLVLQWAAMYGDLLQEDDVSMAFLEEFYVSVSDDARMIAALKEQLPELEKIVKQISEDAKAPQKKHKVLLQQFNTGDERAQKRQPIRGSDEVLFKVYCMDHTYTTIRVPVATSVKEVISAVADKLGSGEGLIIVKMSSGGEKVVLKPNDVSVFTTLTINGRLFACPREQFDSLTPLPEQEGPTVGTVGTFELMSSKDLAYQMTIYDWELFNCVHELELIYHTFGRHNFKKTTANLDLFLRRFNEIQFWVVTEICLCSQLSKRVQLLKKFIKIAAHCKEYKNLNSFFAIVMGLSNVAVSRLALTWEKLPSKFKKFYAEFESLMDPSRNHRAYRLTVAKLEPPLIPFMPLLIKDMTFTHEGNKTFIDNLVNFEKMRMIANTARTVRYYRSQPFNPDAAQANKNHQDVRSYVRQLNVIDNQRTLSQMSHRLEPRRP
# EPAC1 agonist – activates human EPAC1 exchange factor; O95398; EPAC1 agonist qHTS, biochemical assay; response scale: 100% = response to 6.5 mM cAMP; Potency, µM (top dose mostly 154 µM), usual class: activators; actives 0.073% (n = 360,000); AID 720707; note: nearly all actives have a fitted effect of over 60% in size
#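 Multi-concentration qHTS readout: loss of Rap1B-bound BODIPY-GDP fluorescence driven by 100 nM EPAC1 with excess GDP (50 uM), monitored kinetically at room temperature; agonist response expressed relative to 6.5 mM cAMP.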
# PKM2 act – increases activity of human pyruvate kinase M2; AID 1631; purified PKM2, Kinase-Glo ATP luminescence, activation; response scale: 0% is enzyme alone, no compound; Potency, µM (series often up to 57.5 µM), usual class: activators; actives 0.34% (n = 260,000); note: nearly all actives have a fitted effect of over 55% in size
#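 Purified hPK-M2 (>95%) run at intermediate activity with 0.1 mM ADP and 0.5 mM PEP in 50 mM imidazole pH 7.2, KCl, MgCl2; 1 h room temperature. ATP formed read by Kinase-Glo luminescence; normalized to uninhibited and no-enzyme controls.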
# EPAC2 ag – EPAC2 (human) agonism; Q8WZA2; EPAC2 activation, biochemical qHTS; response scale: 100% = 6.5 mM cAMP response; Potency, µM (doses to about 154 µM), actives largely listed as activators; actives 0.079% (n = 360,000); note: nearly all actives have a fitted effect of over 50% in size
#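 Each well held 100 nM EPAC2, 250 nM RAP1B-BODIPY-GDP and 50 uM GDP. Fluorescence, read at 5-min intervals to 30 min, was referenced to a 6.5 mM cAMP positive control.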
# EPAC1 antag – antagonists of human EPAC1; actives 0.14% (n = 360,000); O95398; EPAC1 GEF assay, Rap1b-BODIPY-GDP exchange fluorescence; Potency, µM (doses to about 115 µM), usual class: inhibitors; AID 720709; note: nearly all actives have a fitted effect of over 50% in size
# Numbers stand for hits; n = inactive; u = inconclusive; x = no result given; [ ] = dose if it differs, or a comment. This is a sample that favours compounds with a hit; in the whole collection about 0.64% have one here. Unless noted, calls come from the whole dose curve; as a rule, active = well fitted curve in the direction sought with a large enough effect; inconclusive = small, poorly fitted or top-dose-only effect, or another doubt; inactive = no such curve, though single readings can be large; an effect the other way counts as inactive or inconclusive.
SMILES,IL2 activator,EPAC2 antag,EPAC1 agonist,PKM2 act,EPAC2 ag,EPAC1 antag
COc1ccc(OCc2nnnn2-c2ccccc2)cc1,n,n,n,n,n,n
CCc1nc2ccccc2n1Cc1cc(=O)n2cc(C)ccc2n1,n,n,n,15.8µM,n,n
CC(C)C[C@H]1CNC(=O)C(=O)N1C[C@@H]1CCCN1C[C@H](Cc1ccccc1)N1C[C@H](Cc2ccccc2)N(CCc2ccccc2)C(=O)C1=O,n,u,n,x,n,n
CCOC(=O)CSc1nnc(-c2ccoc2C)n1-c1ccc(OCC)cc1,n,n,n,40µM,n,n
CCOC(=O)c1c2c(n(-c3ccc(OC)cc3)c1C)C(=O)C(=O)c1ccccc1-2,n,u,n,x,n,56.2µM
O=C(NCCOC(=O)c1cccs1)c1cccnc1,n,n,n,n,n,n
C[C@H](CO)N1C[C@H](C)[C@H](CN(C)C(=O)C2CC2)OCc2cnnn2CCCC1=O,n,n,n,x,n,n
O=C(CC1CC2CCC1C2)N1CCN(S(=O)(=O)c2ccccc2C(F)(F)F)CC1 (configuration not stated),n,n,n,x,n,n
O=C1SC(Cc2ccccc2)C(=O)N1c1ccccc1 (configuration not stated),n,n,n,n,n,n
CCn1c(=O)c(=O)n(CC)c2cc(S(=O)(=O)Nc3ccc(C)cc3)ccc21,n,n,n,10µM,n,n
CC1CCN(c2ccc3c(c2)S(=O)(=O)c2ccccc2C3=O)CC1,n,n,89.1µM,x,n,n
COc1ccc(/C(N)=N/OC(=O)c2ccc(C)c([N+](=O)[O-])c2)cc1,n,n,n,n,10µM,n
COc1ccc(S(=O)(=O)N2CCOC23CCN(S(=O)(=O)c2cccs2)CC3)cc1,n,n,56.2µM,x,n,n
O=C1C=C(N2CCOCC2)c2cccc3cccc1c23,n,n,n,x,n,n
CC(C)(C)c1nnc(NC(=S)Nc2ccccc2)s1,n,n,n,n,n,n
COc1ccc(S(=O)(=O)N2CCN(C(=O)c3cccs3)CC2)cc1,n,n,n,14.1µM,n,n
CCOC(=O)CN(C(=O)COC(=O)C1(c2ccccc2)CC1)c1ccc(F)cc1,n,n,n,x,n,n
O=c1c2ccccc2sn1-c1ccc(S(=O)(=O)N2CCCCC2)cc1,n,n,n,x,n,n
CCN1C(=O)[C@@H]2Cc3c([nH]c4ccccc34)C(c3cc(OC)c(OC)c(OC)c3)N2C1=S (some centres not stated),94,n,n,x,n,u
O=C1Nc2ccccc2C1=Nc1ccc2[nH]c3ccccc3c2c1,n,n,n,x,n,n
Cc1cccc(C(=O)N[C@H](C(=O)Nc2nc3ccc(S(C)(=O)=O)cc3s2)C(C)C)c1,n,n,n,n,n,n
Cc1ccc(S(=O)(=O)/N=C2/C=C(Sc3ncn[nH]3)C(=O)c3ccccc32)cc1,n,20µM,n,n,n,44.7µM
CS(=O)(=O)Nc1cccc(C2=NN(S(=O)(=O)c3ccccc3)C(c3ccco3)C2)c1 (configuration not stated),n,n,n,22.4µM,n,n
COc1cc(OC)c2c(O)c3c(c(-c4c5c(c(O)c6c(OC)cc(OC)cc46)CO[C@@H](C)[C@H]5O)c2c1)[C@H](O)[C@H](C)OC3,n,n,n,n,n,35.5µM
Oc1ccccc1C=Nc1cccc2ccccc12,n,n,n,n[11.5 µM],n,n
SMILES,IL2 activator,EPAC2 antag,EPAC1 agonist,PKM2 act,EPAC2 ag,EPAC1 antag
C=CCn1c(N)c(C(=O)NCc2ccco2)sc1=S,n,n,n,8.91µM,n,n
Cc1ccc(CSc2nnc(-c3ccc(NS(=O)(=O)c4ccccc4)cc3)o2)cc1,n,n,n,n,n,n
O=S(=O)(Nc1nccs1)c1ccc(NS(=O)(=O)c2cccs2)cc1,n,n,n,4.47µM,n,n
CNC[C@@H]1OCc2ccccc2-c2ccccc2C(=O)N([C@@H](C)CO)C[C@@H]1C,n,n,n,x,n,n
COc1ccc(NC(=O)CN(C)C(=O)C2=NN(c3ccccc3)C(=O)CC2)cc1,n,n,n,x,n,n
COc1ccc(/C=C2\OC(=S)N(C)C2=O)cc1,n,n,n,n,n,n
CCOc1ccc(S(=O)(=O)N2CCN(C(=S)NCc3ccco3)CC2)cc1,n,n,n,14.1µM,n,n
Cc1nn(S(=O)(=O)c2cccs2)c(C)c1Sc1ccc([N+](=O)[O-])cc1,n,n,n,n,n,u
CCOC(=O)c1[nH]c(C)c(C(=O)NC)c1C,n,n,n,n,n,n
NC(=O)C1CCN(c2ccc3c(c2)S(=O)(=O)c2ccccc2C3=O)CC1,n,n,n,x,n,n
Cn1cnnc1Sc1cc(N2CCN(S(=O)(=O)c3ccc4ccccc4c3)CC2)ccc1[N+](=O)[O-],n,n,n,0.35µM,n,n
Cc1nn(S(=O)(=O)c2cccs2)c(C)c1Sc1ccccc1,x,x,x,15.8µM,x,x
C=CCN1C(=O)[C@@H]2Cc3c([nH]c4ccccc34)C(c3cc(OC)c(OC)c(OC)c3)N2C1=S (some centres not stated),105,n,n,x,n,u
O=C(Cc1ccccc1)Nn1c(O)c(/C=C2\C=Nc3ccccc32)sc1=S,n,n,89.1µM,n,100µM,n
O=C(Oc1ccc(OC(=O)c2ccco2)c(S(=O)(=O)c2ccc(Br)cc2)c1)c1ccco1,n,n,n,4.47µM,n,n
Clc1ccc(/C=N/Nc2ncnc3nc[nH]c23)cc1,n,n,n,n,n,n
CCOC(=O)C1=CC[C@@H](c2ccccc2C(F)(F)F)N(S(=O)(=O)c2ccc(C)cc2)[C@H]1c1ccc(C#N)cc1,n,n,n,x,n,n
COc1ccc(/C=C2\SC(=S)NC2=O)cc1OS(=O)(=O)c1ccc(NC(C)=O)cc1,n,50.1µM,n,n,n,u
C[C@@H]1CN([C@H](C)CO)C(=O)CCCn2nncc2CO[C@H]1CN(C)S(=O)(=O)c1ccc(Oc2ccccc2)cc1,n,n,n,x,n,n
C/C=C/C=C\C(=O)Nc1cccc(C2=NOC3(C2)C[C@H](C(N)=O)N(C(=O)CC#N)C3)c1 (some centres not stated),n,n,n,20µM,n,n
